# Results as given in PMC4336329 (PLoS ONE, 2015).
# Out of some 310,000 compounds screened, about 2,200 (0.71%) showed an effect of 50% or more. Effects have a minus sign here. For the sample, strong results were picked, then their nearest neighbours and some compounds at random.
# Molecular target: human ether-à-go-go-related gene (hERG) potassium channel (human, UniProt Q12809)
# Assay: primary screen, population patch clamp on CHO cells stably expressing hERG; higher = less effect of the substance
# Sequence of human ether-à-go-go-related gene (hERG) potassium channel (Q12809 whole entry, looked up): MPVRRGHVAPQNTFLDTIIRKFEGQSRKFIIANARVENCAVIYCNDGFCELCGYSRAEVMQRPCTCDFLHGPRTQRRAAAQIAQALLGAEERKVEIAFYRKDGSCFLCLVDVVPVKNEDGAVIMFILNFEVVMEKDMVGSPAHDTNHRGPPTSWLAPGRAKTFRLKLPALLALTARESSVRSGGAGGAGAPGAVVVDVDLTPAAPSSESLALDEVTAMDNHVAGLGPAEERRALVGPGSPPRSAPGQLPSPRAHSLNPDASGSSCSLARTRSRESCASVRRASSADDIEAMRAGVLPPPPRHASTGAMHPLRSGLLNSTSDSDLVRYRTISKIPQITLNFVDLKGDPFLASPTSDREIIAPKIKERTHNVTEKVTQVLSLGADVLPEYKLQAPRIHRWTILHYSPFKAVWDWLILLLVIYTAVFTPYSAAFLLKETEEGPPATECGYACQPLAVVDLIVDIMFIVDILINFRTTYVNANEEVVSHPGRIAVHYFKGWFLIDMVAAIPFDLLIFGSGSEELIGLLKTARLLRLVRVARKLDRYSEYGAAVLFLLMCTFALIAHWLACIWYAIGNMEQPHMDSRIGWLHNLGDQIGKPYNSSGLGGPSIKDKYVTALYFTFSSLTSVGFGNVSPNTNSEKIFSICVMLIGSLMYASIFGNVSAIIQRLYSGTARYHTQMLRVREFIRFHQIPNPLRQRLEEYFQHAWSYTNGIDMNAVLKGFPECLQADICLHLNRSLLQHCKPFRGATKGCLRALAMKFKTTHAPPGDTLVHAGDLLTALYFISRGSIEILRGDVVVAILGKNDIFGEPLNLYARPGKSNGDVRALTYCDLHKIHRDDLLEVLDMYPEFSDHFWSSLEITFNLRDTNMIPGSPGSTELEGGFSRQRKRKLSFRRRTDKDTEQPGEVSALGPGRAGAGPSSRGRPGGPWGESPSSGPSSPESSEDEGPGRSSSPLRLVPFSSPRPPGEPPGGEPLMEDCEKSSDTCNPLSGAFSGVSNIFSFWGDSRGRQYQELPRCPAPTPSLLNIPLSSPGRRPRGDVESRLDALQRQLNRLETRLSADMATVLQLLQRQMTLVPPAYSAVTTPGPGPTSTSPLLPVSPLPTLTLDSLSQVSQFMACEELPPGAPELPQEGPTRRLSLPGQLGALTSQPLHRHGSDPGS
row,SMILES,"hERG current change (%, negative = inhibition) at 1uM [%]"
1,O=C(c1ccc(Cl)cc1)N1CCN(CCOc2ccccc2)CC1,-12.4
2,CCOC(=O)C1(CCOc2ccccc2)CCN(Cc2cnc(C)s2)CC1,-18.8
3,COc1cc(OC)cc(C(=O)NC(=S)Nc2nnn(C)n2)c1,13
4,COc1cc(S(=O)(=O)n2cnc(C)c2)ccc1Cl,6.58
5,Cc1sc2ncnc(N3CCC(C(=O)N(C)CC(=O)Nc4ccccc4Br)CC3)c2c1C,-8.93
6,O=c1[nH]c2ccccc2n1C1CCN(CCCC(c2ccc(F)cc2)c2ccc(F)cc2)CC1,-76.5
7,COc1ccccc1N1CCN(CCCCOc2ccc(F)cc2)CC1.Cl,-71.5
8,CCCn1c(=N)n(CCOc2ccc(OC)cc2)c2ccccc21,-22
9,COc1ccc(CCNCC(O)COc2c(C)cccc2C)cc1OC.O=C(O)C(=O)O (centres unmarked),7.9
10,OC(COCc1cccs1)CN1CCN(c2ccccc2Cl)CC1 (centres unmarked),-50.8
11,COc1ccc(CSC2=NCCN2)cc1Br,10.8
12,Cc1[nH][nH]c(=O)c1C=NCc1cccnc1,14.3
13,Cc1ccc(C)c(CN2C(=O)CSc3ccc(C(=O)N4CCCC4)cc32)c1,5.65
14,O=C(c1cccc(C(F)(F)F)c1)C1CCCN(Cc2ncc[nH]2)C1 (centres unmarked),11.1
15,O=C(CSCc1cccc(CSCC(=O)Nc2ccc3ccccc3c2)n1)Nc1ccc2ccccc2c1,8.91
16,COc1cccc(C(=O)N(C)CC2CCN(CCc3cccc(C(F)(F)F)c3)CC2)c1,-70.3
17,COc1ccc(F)cc1C(=O)C1CCCN(C(=O)C2=C(C)OCCO2)C1 (centres unmarked),14.5
18,OCCC1CN(Cc2nc(-c3ccccc3)cs2)CCN1CCc1ccccc1 (centres unmarked),-42.8
19,N/C(=N\OC(=O)c1cc(-c2ccccc2)nc2ccccc12)c1ccncc1,8.01
20,COC(=O)c1c(C)[nH]c(C(=O)C(C)OC(=O)C2CC2)c1C (centres unmarked),10
21,O=C(CCCCCBr)N1CCC(CC2CC(c3ccc(Cl)cc3)=NO2)(C(=O)NCC2CCCCC2)CC1 (centres unmarked),-37.5

row,SMILES,"hERG current change (%, negative = inhibition) at 1uM [%]"
1,C=CCn1c(SCC(=O)N(C)C2CCS(=O)(=O)C2)nc2ccccc2c1=O (centres unmarked),-36.1
2,COc1ccc(C(=O)NCC(=O)OC2CCCCC2=O)cc1 (centres unmarked),-0.0213
3,Cc1ccc(-c2nnc3n2CCCCC3)cc1,0.609
4,Cc1ccc(C(=O)NC2CCN(S(=O)(=O)c3ccc(F)cc3)CC2)cc1,9.73
5,CCCCCn1c2c(c(=N)c3ccccc31)CCC2.I,-61.5
6,CCn1ncc(CN2CCCC(CNC(=O)c3ccc(F)cc3)C2)c1C (centres unmarked),1.73
7,O=C(CCC1CCN(C(=O)c2ccco2)CC1)NCc1ccc(F)cc1,-62
8,Nc1cc(=O)[nH]c(SCC(=O)Nc2ccc(Cl)c(Cl)c2)n1,1.55
9,CC12CCC(C(=Nc3ccc(N=C4C(=O)C5(C)CCC4C5(C)C)cc3)C1=O)C2(C)C,8.42
10,COc1ccccc1C(=O)NNC(=O)c1ccccc1,9.59
11,Cc1cccc(C)c1OCC(O)CN.Cl.O (centres unmarked),10.5
12,COc1ccc(C(=O)C2CCCN(Cc3cnc(N4CCOCC4)s3)C2)cc1F (centres unmarked),-17.9
13,CCN(C(=O)c1cc2c(=O)n3ccccc3nc2n1CCCOC)C1CCCCC1,2.38
14,O=C(Nc1ccccc1N1CCCCC1)c1ccccc1F,-5.76
15,COc1ccc2[nH]c(=O)c(C(c3nnnn3C3CCCC3)N(C)C3CCCCC3)cc2c1 (centres unmarked),-3.8
16,O=[N+]([O-])c1ccc(N2CCCC2)c2ncccc12,2.1
17,Cc1ccccc1C(=O)Nc1ccnn1C1CCN(Cc2cnn(C(C)C)c2)CC1,-27.3
18,CCN(CC1CCCN(CCc2cccc(F)c2)C1)C(=O)c1cc2ccccc2o1 (centres unmarked),-64.7
19,O=C(c1ccc2c(c1)ncn2C1CCCCC1)N1CCC2(CC1)OCCO2,0.618
20,CC1(C)Cc2c(c(=S)nc(-c3ccccc3)n2CCN2CCOCC2)CO1,6.74
